Screening results (PubChem BioAssay)
Compounds with a hit are over-represented: about 1.6% of the library has one in this group of screens.
KCNQ2 block: blocks the rat KCNQ2 potassium channel; 310,000 tested, 1.1% active; AID 2156; CHO-K1 KCNQ2, FluxOR thallium flux, 20 min; active compounds read low; O88943; B-score at 10 µM;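 active = fluorescence ratio B-score at most minus 3 library SDs, with starting brightness B-score within 2 library SDs, cut at about -5.5 in these data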
Target sequence (O88943 whole entry, looked up): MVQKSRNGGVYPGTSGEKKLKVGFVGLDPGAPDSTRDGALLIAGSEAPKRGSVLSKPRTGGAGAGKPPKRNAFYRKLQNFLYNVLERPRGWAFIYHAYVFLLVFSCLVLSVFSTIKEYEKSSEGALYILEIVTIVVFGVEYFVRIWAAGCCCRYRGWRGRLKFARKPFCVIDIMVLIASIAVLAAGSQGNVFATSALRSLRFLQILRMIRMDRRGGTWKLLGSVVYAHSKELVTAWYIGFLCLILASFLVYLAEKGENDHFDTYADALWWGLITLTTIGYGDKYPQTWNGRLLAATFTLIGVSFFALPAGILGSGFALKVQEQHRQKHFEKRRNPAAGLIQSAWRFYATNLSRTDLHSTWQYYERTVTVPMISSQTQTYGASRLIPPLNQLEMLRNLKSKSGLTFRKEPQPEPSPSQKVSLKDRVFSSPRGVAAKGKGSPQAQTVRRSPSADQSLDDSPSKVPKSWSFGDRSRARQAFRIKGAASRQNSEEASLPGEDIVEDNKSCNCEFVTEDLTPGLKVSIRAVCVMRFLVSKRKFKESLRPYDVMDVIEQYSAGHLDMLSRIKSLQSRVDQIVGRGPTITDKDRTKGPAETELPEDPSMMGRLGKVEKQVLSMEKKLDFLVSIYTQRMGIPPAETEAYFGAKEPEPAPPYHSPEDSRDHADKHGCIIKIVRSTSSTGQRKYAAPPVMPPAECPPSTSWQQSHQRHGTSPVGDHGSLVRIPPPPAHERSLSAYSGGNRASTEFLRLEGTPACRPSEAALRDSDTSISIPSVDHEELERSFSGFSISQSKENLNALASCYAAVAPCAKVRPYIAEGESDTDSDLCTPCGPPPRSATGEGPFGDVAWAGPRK
KCNQ2 pot: potentiators of rat KCNQ2 potassium channel; CHO-K1 KCNQ2, FluxOR thallium flux fluorescence; active compounds read high; O88943; AID 2239; 310,000 tested, 0.54% active; B-score at 10 µM;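 active = fluorescence ratio B-score at least 3 SD of library B-scores, with initial fluorescence B-score within 3 of them, cut at about 5.3 in these data; same plate scores as AID 2156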;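 note: B-score of peak minus minimum over baseline fluorescence ratio after K+ and Tl+ stimulus; positive B-score means potentiation of KCNQ2 with more thallium influx and brighter signal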
Numbers without * were called inactive; i = inactive; . = no result given.

SMILES | KCNQ2 block | KCNQ2 pot
COc1ccc(C(=S)N2CCOCC2)cc1OS(=O)(=O)c1ccccc1[N+](=O)[O-] | -6.7* | -6.7
CC(C)c1nc2sc3c(=O)[nH]c(=S)[nH]c3c2c2c1CCC2 | i | 4.5
CC(C)CCNC(=S)Nc1ccc([N+](=O)[O-])cc1 | i | 14*
CC(C)CC(C(=O)NC1CCCC1)N(Cc1cccs1)C(=O)c1snc(C(N)=O)c1N (stereo not drawn) | -5.7* | -5.7
Cn1cccc1Cc1nnc(SCC(=O)NCc2ccco2)n1-c1ccc(F)cc1 | i | 0.07
CCOc1ccc(Cc2c(Cl)nc(SC)nc2N(C)C)cc1 | -7.2* | -7.2
COc1cc(CNCCO)cc(Br)c1OCc1ccccc1Cl | i | .
C#Cc1ccc(C(=O)Nc2ccc(N3CCC(C)CC3)c(C(N)=O)c2)cc1 | i | 0.83
CCOc1ccc(-c2c(C)sc3nc[nH]c(=O)c23)cc1 | i | 1.9
c1ccc(Nc2nc(-c3ccccn3)cs2)cc1 | i | 0.81
Cc1[nH]c2ccccc2c1C(=O)C(=O)N1CCCc2ccccc21 | i | .
CCCN(CCC)C(=O)Cn1c(=O)n(CCCCCC(=O)Nc2ccccc2)c(=O)c2sccc21 | i | 1.5
Cc1ccc(S[C@@H](CCN2CC[C@H](NC(=O)OCc3ccccc3)CCC2=O)c2ccccc2)cc1 | -6.9* | -6.9
ClC(CCN1CCN(Cc2ccccc2)CC1)c1ccccc1 (stereo not drawn) | i | .
Cc1cc(C(=O)NNc2ccc(F)cc2)no1 | i | 0.59
S=c1[nH]c2ccc(Cl)cc2s1 | i | 21*
C=CCN1CC(C(=O)N2CCC(Cc3ccc(Cl)cc3)(C(=O)OCC)CC2)CC1=O (stereo not drawn) | i | 0.08
CCOCCn1ccc2c(OCC(=O)NCc3ccccc3)cccc2c1=O | i | .
COc1cccc(CN2CC(C(=O)NCCN3CCOC3=O)CCC2=O)c1 (stereo not drawn) | i | 0.05
Cc1ccc(-c2oc3ccccc3c(=O)c2OCC(=O)O)cc1 | i | .
C/C(CC(=O)Nc1cc(Cl)ccc1Cl)=N\NC(=O)c1ccccc1Br | i | .
O=C(c1ccccc1)N1CCN(C(=S)NCc2ccco2)CC1 | i | 1.6
CC(C)Oc1cccc(-c2cc(C(=O)N3CCN(c4ncccn4)CC3)c3ccccc3n2)c1 | -7.2* | -7.2
C[C@@H](C(=O)NCc1ccccn1)[C@H]1C[C@]1(C)[C@H](NC(=O)OCc1ccccc1)c1ccccc1 | -6.7* | -6.7
COc1ccc(Br)cc1-c1nc(C)c(C(C)=O)n1O | -7.2* | -7.2
SMILES | KCNQ2 block | KCNQ2 pot
COc1ccccc1CNC(=O)C1CCCN(S(=O)(=O)c2ccc3c(c2)C(C)(C)C(=O)N3C)C1 (stereo not drawn) | i | .
O=C(NCc1nc2ccccc2[nH]1)c1ccccc1F | i | 1.1
O=C1c2ccccc2C(Nc2ccc(Cl)cn2)N1c1ccccn1 (stereo not drawn) | -6.6* | -6.6
COc1cc(C2C3C(=O)N(Cc4ccccc4)C(=O)C3ON2c2ccccc2)cc(OC)c1OC (stereo not drawn) | -6.4* | -6.4
Cc1cc(C)n(CC(=O)N/N=C/c2cc([N+](=O)[O-])ccc2O)n1 | i | 1.3
COC(=O)C1CCCN1C(=O)COc1ccc(Cl)cc1Br (stereo not drawn) | i | 15*
CCOC(=O)c1nnc(-c2ccc(C)cc2)nc1Oc1ccccc1Cl | i | .
COCc1cc(C)nc(SCc2ccc(Br)cc2)c1C#N | i | .
N#Cc1nc(-c2cccc3ccccc23)oc1NCCN1CCCCC1 | -7.9* | -7.9
CC(=O)N1CC(C)Sc2ccc(S(=O)(=O)NC(C)c3ccccc3)cc21 (stereo not drawn) | i | 0.09
O=C(Nc1cccc(N=Cc2cc(Cl)cc(Br)c2O)c1)c1ccco1 | i | 10*
CCCCNC(=O)O[C@H]1C[C@@H]2CCN3C(=O)CCC[C@H]([C@H]1Cc1ccccc1)[C@H]23 | i | 0.46
CN1C(=O)/C(=C/c2ccc(OCc3ccc(F)cc3)cc2)NC1=S | i | 0.06
COc1ccc(-n2c(C)c(C)c3c(N)ncnc32)cc1 | i | .
C=CCN(c1nc(C)cc(OC)n1)S(=O)(=O)c1ccc(C)cc1 | i | .
CC(=O)Nc1ccc(Nc2nc(C(F)(F)F)nc3c2nnn3Cc2ccccc2Cl)cc1 | i | .
CCN(Cc1ccccc1)C(=O)COC(=O)c1cc(Cl)nc(Cl)c1 | i | .
CC(C)CCNC(=S)Nc1ccc(Br)cc1 | i | 5.3*
Cc1nc(N2CCC(C)CC2)c2c(C)c(C(=O)Nc3ccc(C)c(F)c3)sc2n1 | i | .
C/C(=N\OCC(=O)Nc1cc(C)cc(C)c1)c1ccc2c(c1)OCCO2 | i | .
COc1ccc(NC(=O)CCCN2C(=O)C(c3ccccc3)Oc3cccnc32)cc1OC (stereo not drawn) | i | 0.35
Cc1nc(CSc2ccc(Cl)cc2)cc(NCc2ccccc2)n1 | -5.7* | -5.7
CCn1cc(/C=C(\NC(=O)c2ccccc2F)C(=O)NCCCn2ccnc2)c2ccccc21 | i | 0.12
O=C(O)c1cc(-c2ccc(Br)s2)nc2ccccc12 | i | .
COc1ccccc1C(=O)Nc1ccnn1C1CCN(Cc2cnn(C)c2C)CC1 | i | 0.98
SMILES | KCNQ2 block | KCNQ2 pot
Cc1ccccc1Nc1ccc([N+](=O)[O-])cn1 | i | 0.83
COc1cc(OC)cc(-c2nnc(NC(=O)c3ccc4c(c3)OCCO4)o2)c1 | i | .
O=C(Nc1ccc2c(c1)CCC2)c1cccc(F)c1 | i | 7.3*
COc1ccc(NC(=O)c2cc(-c3ccc(OC)c(OC)c3)nc3ccccc23)c(OC)c1 | -5.9* | -5.9
CCc1ccc(-c2cc(C(=O)N/N=C/c3ccco3)[nH]n2)cc1 | i | 1.3
O=C(CCC(=O)N1CCN(S(=O)(=O)c2ccc(Cl)cc2)CC1)NC1CCCc2ccccc21 (stereo not drawn) | -7.1* | -7.1
CC1CC(C)(C)N(C(=O)CSc2ccc(-c3ccc(F)cc3)nn2)c2ccccc21 (stereo not drawn) | -5.7* | -5.7
CCCC1(C(=O)OC)NC(c2ccc(OC)c(OC)c2)C2C(=O)N(c3cccc(C(C)=O)c3)C(=O)C21 (stereo not drawn) | i | .
CC1(C)CC2CC(C)(CN2/C=C2/CCCCC2=O)C1 (stereo not drawn) | i | .
CCOc1ccc(N/C(N)=N/c2nc(CSc3nnnn3-c3ccccc3)cc(=O)[nH]2)cc1 | i | .
CC1CC(C)CN(S(=O)(=O)c2ccc(C(=O)N3CCOCC3)cc2)C1 (stereo not drawn) | i | 1.4
Cc1c(C)c2cc(Cl)c(OCC(=O)NC3CC(C)(C)NC(C)(C)C3)cc2oc1=O | i | .
COC(=O)Cc1ccc(N(Cc2ccccc2F)S(=O)(=O)c2ccc(Cl)cc2)cc1 | -8.2* | -8.2
Cc1nc(Cl)c(C#N)cc1-c1ccccc1 | i | 1.4
CCOCCCNC(=S)Nc1cc(C)cc(C)c1 | i | 0.41
COc1cccc(/C=N/NC(=O)CSc2ccccc2C)c1OC | i | .
COc1ccc(-c2ccc(/C=N/NC(=O)Cc3nnc(N)s3)o2)cc1Cl | -7.4* | -7.4
COc1ccc(Cn2nnnc2C(C(C)C)N(Cc2ccco2)Cc2cccs2)cc1 (stereo not drawn) | i | .
COc1cccc(OCc2cc(C(=O)N3CCN(C)C(c4ccccc4)C3)no2)c1 (stereo not drawn) | i | .
Cc1ccc(-c2nc(NCc3ccc(F)cc3)n(S(C)(=O)=O)n2)cc1 | i | 0.67
COc1ccc(OC)c(C(C)NC(=O)C23CC4CC(CC(C4)C2)C3)c1 (stereo not drawn) | i | 4.8
